TROY NFkB inh: inhibitors of TROY-driven NF-kB signaling, primary screen, Q293 LMP1-TROYcd cells, NF-kB luciferase, uHTS. 360,000 tested, 0.98% active. inhibition, % at 10 µM. Q293 LMP1-TROYcd NF-kB luciferase reporter, 4 h;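 active = compounds whose plate-normalised and pattern-corrected inhibition of the luciferase reporter signal at the single screening dose is 50% or more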
HIF-2a block: HIF-2a reporter inhibitors, primary screen, luminescence, 786-0 RCC cells | 786-0 RCC cells HIF-2a reporter, luciferase luminescence, overnight | inhibition, % at 18.8 µM | 360,000 tested, 0.72% active | AID 624352, 2012;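 active = inhibition of the luminescence signal of 40% or more relative to plate controls, in a single-dose primary screen at 18.75 µM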
EBV LMP1 NFkB: EBV LMP1-driven NF-kappaB luciferase reporter inhibitors, primary screen, cell-based, luminescence, single point | LMP1-induced NF-kappaB luciferase reporter cells | inhibition, % at 12.5 µM | 350,000 tested, 0.69% active; in the data active = inhibition above about 41%;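 also: 0% = neutral control wells and 100% = reference inhibitor control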
TRPM1 prom inh: inhibitors of MITF-dependent TRPM1 promoter reporter, primary screen, cell-based, SK-MEL-5, single point, luciferase; SK-MEL-5 TRPM1 promoter luciferase, 24 h; inhibition, % at 12.5 µM; 330,000 tested, 0.83% active;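 active = mean inhibition across replicates of 60% or more, whatever share of single replicates reaches that level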
TWEAK Fn14 block: inhibitors of TWEAK-Fn14 signaling, primary screen, luciferase reporter cells, uHTS; inhibition, % at 10 µM; TWEAK-stimulated Fn14 reporter cells, luciferase luminescence, 8 h; 360,000 tested, 2% active; in the data active = inhibition above about 50%
Peg3 promoter: Peg3 promoter-driven luciferase inhibitors, primary screen, cell-based, HeLa, luciferase luminescence; inhibition, % at 20 µM; AID 588405, 2011; 360,000 tested, 1.7% active; HeLa PEG-Prom luciferase reporter, overnight;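 active = inhibition of at least 50% at 20 µM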
Active calls of the source: *; / = not tested or not shown. This is a sample that favours compounds with a hit; in the whole collection about 4% have one here.

SMILES	TROY NFkB inh	HIF-2a block	EBV LMP1 NFkB	TRPM1 prom inh	TWEAK Fn14 block	Peg3 promoter
Cc1cccc(COC(=O)Nc2ccc(NC(=O)c3ccccc3Cl)cc2)c1	6	27	1	10	6	-6
CCc1cc2c3c(c(=O)oc2cc1OCC(=O)OC)CCCC3	8	10	3	-3	-10	20
Cc1nn(CCc2nn[nH]n2)c2nc(C(F)(F)F)cc(C(F)(F)F)c12	32	23	-12	5	-1	-8
COC(=O)C[C@H]1CC[C@@H](NC(=O)Nc2cccc(OC)c2)[C@@H](CO)O1	/	-1	/	/	/	/
CCOc1cc(C(=O)OC(C)C(=O)Nc2ncc(Cl)cc2Cl)ccc1OCC(=O)N1CCOCC1 (stereo not given)	-3	20	61*	2	-15	7
COCc1ccc(O)c2ncccc12	/	7	2	25	79*	1
CNS(=O)(=O)c1cc(NC(=O)c2cncn2-c2ccccc2)ccc1C	11	-4	-5	-9	79*	0
Cc1ccc(S(=O)(=O)N2CCCC2C(=O)NC2CCCCC2)cc1 (stereo not given)	3	8	9	-10	-7	18
O=C(Nc1ccc(Br)c2ccccc12)c1ccc2ccccc2c1O	51*	-142	16	2	55*	-13
CCCOc1ccc(F)cc1-c1cc(C(=O)NCc2cc(C(F)(F)F)cc(C(F)(F)F)c2)[nH]n1	23	6	/	/	53*	-9
O=C(CCn1c(=O)c2cccn2c2cccnc21)N1CCN(c2cccc(Cl)c2)CC1	-3	19	6	-16	-12	1
CCN(CC)C(=O)c1cccc(-c2csc(C(O)c3ccc(F)c(F)c3)n2)c1 (stereo not given)	33	5	/	/	25	10
CCCNC(=O)c1onc(CSc2ccc(F)cc2)c1C(=O)NCCOC	-14	20	-1	-7	-9	1
COc1cc([C@@H]2C[C@H]3CN(c4ccccc4)C(=O)[C@]34CCCN24)cc(OC)c1OC	-1	6	33	8	-3	87*
O=c1oc2ccccc2c(O)c1Cc1cc(Cl)c2cccnc2c1O	6	7	-2	9	-31	38
CC1CCC(C(C)C)C(OC(=O)COC(=O)c2cc(O)ccc2N)C1 (stereo not given)	1	0	1	12	21	20
Nc1ccc(OC(=O)Nc2ccc(O)cc2)cc1	-4	77*	29	45	66*	14
Cc1cc2c(cc1C)N(Cc1ccc(Cl)cc1)C1=NCCCN12	11	20	2	51	5	57*
CC(C)Oc1ccc(C(CCN)C2CCCCC2)cc1 (stereo not given)	-13	31	6	88*	-9	105*
CC(OC(=O)CNC(=O)c1ccc(Cl)cc1)C(=O)NC1CCCCC1C (stereo not given)	-45	8	5	-4	-8	-14
C[C@H]1CN([C@@H](C)CO)C(=O)c2cccc(NC(=O)c3nc4ccccc4s3)c2O[C@H]1CN(C)C(=O)Nc1ccc(F)cc1	0	3	-4	-15	23	37
O=C(O)C1CCCN1C(=O)C1CCN(S(=O)(=O)c2cccc(C(F)(F)F)c2)CC1 (stereo not given)	-6	12	-2	-7	4	-8
OC(CNc1ccnc2cc(Cl)ccc12)CNC1CCCCC1 (stereo not given)	-6	-30	1	91*	-76	100*
CC(C)c1ccc(-n2c(-c3ccccc3)c[n+]3c2CCc2ccccc2-3)cc1	59*	15	18	88*	84*	68*
O=S(=O)(Nc1cc(C(F)(F)F)ccc1N1CCOCC1)c1ccc2ccccc2c1	16	22	0	-5	10	50*
SMILES	TROY NFkB inh	HIF-2a block	EBV LMP1 NFkB	TRPM1 prom inh	TWEAK Fn14 block	Peg3 promoter
CC(C)c1ccc(NC(=O)Nc2nc(C(N)c3ccccc3)cs2)cc1 (stereo not given)	-8	5	/	/	-21	110*
COc1ccc(NC(=O)c2cc(-c3ccc(C)o3)nc3ccccc23)c(OC)c1	-15	-125	/	/	-13	-12
NC(=O)c1c(NC(=O)c2ccccc2)sc2c1CCC2	-41	-314	-36	-23	7	-318
CCCNC(=O)c1ccc2snnc2c1	0	17	-5	5	-13	6
CC(=O)Nc1cncc(-c2cnn(CC(C)C)c2)n1	-31	-51	/	/	-3	-33
Cc1cc(C)cc(OCC(=O)Nc2cccc(-c3nnc(-c4ccco4)o3)c2)c1	57*	-102	14	-14	68*	58*
O=C(Nc1cnc2ccccc2c1)c1ccco1	-25	-64	23	-8	57*	-115
CC(NC(=O)CN1C(=O)NC2(CCc3ccccc32)C1=O)c1ccc2c(c1)OCCO2 (stereo not given)	1	12	-5	2	0	-1
COc1ccc(CCNc2ncnc3sc(C)cc23)cc1OC	32	7	26	43	76*	12
CC(=O)c1cccc(NC(=O)CCc2nc3sc4c(c3c(=O)[nH]2)CCCC4)c1	3	-1	1	-3	9	4
COC(=O)c1ccc2c(=O)n(CCCCCC(=O)O)c(=S)[nH]c2c1	19	37	9	11	54*	15
CC(NC(=O)c1ccco1)c1nc(-c2ccc(Cl)cc2)no1 (stereo not given)	-8	-19	4	-1	13	1
CC1CN(c2nc(-c3ccc(Br)cc3)nnc2-c2ccccc2)CC(C)N1 (stereo not given)	-40	-60	3	23	-4	62*
COc1ccc(OC)c2cc3ccccc3cc12	-10	-29	-14	27	17	55*
Cn1cc(SCC(=O)NCC2CCCO2)c2ccccc21 (stereo not given)	5	21	85*	3	-2	6
CCn1c(SCC(=O)Nc2nc3ccc(C)cc3s2)nc2c(c1=O)SC(C)C2 (stereo not given)	19	-12	34	14	93*	6
Cc1nn(C)c(C)c1C1Nc2ccccc2C(=O)N1O (stereo not given)	-40	-3	-5	-2	-9	12

Assay outcomes (PubChem)
